From PubChem BioAssay (NCATS)
Where “and” joins values, the source holds several entries; their conditions need not be identical. Identical values can stand only once. Inconclusive results are not listed. Entries that show only a call come without a potency. Calls of active or inactive are those of the source. Unless noted, the call rests on the fitted dose curve; in most records, active means well fitted curve in the direction sought with a large enough effect; inconclusive means small, poorly fitted or top-dose-only effect, or another doubt; inactive means no such curve, though single readings can be large; an effect the other way counts as inactive or inconclusive.

Key:
[1] = Cell Viability - Jurkat (AID 426;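 active means dose-dependent loss of cell ATP signal giving a full or clear fitted curve, ranked by lower potency value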; further: potency means the concentration at half of the fitted maximal effect); conditions: qHTS
Procedure, shortened: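 Jurkat (Clone E6-1) cells, 5000/well in complete medium, exposed to compounds for 40 hr at 37C; intracellular ATP measured by CellTiter-Glo luminescence after 20 min at room temperature. AC50 from Hill fits.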

[2] = Cell Viability - NIH 3T3 (AID 541); conditions: NIH 3T3 cell viability, qHTS; activity change, negative = cytotoxicity: at 92.2 µM (top of the series); further: nearly all actives have a fitted effect of over 25% in size
Procedure, shortened: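 Mouse NIH 3T3 fibroblasts, 1000 cells/well, rested 5 hr at 37 °C, then exposed to compound for 40 hr at 37 °C in complete medium. Viability read as intracellular ATP by CellTiter-Glo luminescence; AC50 from Hill-equation fits of concentration-response data.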

[3] = biological target: Cytochrome P450 3A4 (Homo sapiens) (UniProt P08684); assay: qHTS Assay for Inhibitors and Substrates of Cytochrome P450 3A4 (AID 884); conditions: recombinant CYP3A4, Luciferin-PPXE luminescence; series mostly up to 57.1 µM; further: nearly all actives have a fitted effect of over 50% in size
Sequence of Cytochrome P450 3A4 (Homo sapiens) (P08684 whole entry, looked up): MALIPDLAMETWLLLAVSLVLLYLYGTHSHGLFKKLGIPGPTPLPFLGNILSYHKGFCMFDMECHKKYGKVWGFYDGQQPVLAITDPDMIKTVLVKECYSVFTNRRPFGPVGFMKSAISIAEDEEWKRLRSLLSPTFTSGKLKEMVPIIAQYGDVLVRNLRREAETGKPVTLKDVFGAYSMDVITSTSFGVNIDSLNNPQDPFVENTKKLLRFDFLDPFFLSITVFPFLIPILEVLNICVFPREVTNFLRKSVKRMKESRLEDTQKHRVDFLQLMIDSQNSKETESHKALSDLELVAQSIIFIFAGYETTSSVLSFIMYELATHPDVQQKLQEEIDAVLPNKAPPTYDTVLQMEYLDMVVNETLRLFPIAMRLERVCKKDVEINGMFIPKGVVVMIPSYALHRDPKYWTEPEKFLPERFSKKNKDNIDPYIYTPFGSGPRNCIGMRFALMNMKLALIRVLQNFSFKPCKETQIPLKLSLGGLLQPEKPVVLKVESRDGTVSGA
Procedure, shortened: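 20 nM human CYP3A4 with 25 uM Luciferin-PPXE (at KM) in 200 mM KPO4, preincubated 10 min with compound; NADPH regeneration started a 60 min RT reaction. Luciferin detected by luminescence, normalized to 57 uM ketoconazole as full inhibition.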

[4] = MultiTox-Fluor Cytotoxicity Assay - LYMP1-002 - Dead Cells (AID 960); conditions: LYMP1-002 lymphoblastoid cells, dead-cell protease fluorescence; series mostly up to 46.1 µM; further: nearly all actives have a fitted effect of over 60% in size
Procedure, shortened: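 Human lymphoblastoid LYMP1-002 cells, 2500/well, treated 16 h at 37 C; dead-cell protease cleavage of bis-AAF-R110 read by fluorescence (485/520); normalized to DMSO and 15 uM tetraoctylammonium bromide; AC50 from Hill fit.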

[5] = Cell Viability - LYMP2-009 (AID 968); conditions: LYMP2-009 lymphoblastoid cell viability; series mostly up to 92.2 µM;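 further: cells exposed to compound for 24 h at 37 °C; nearly all actives have a fitted effect of over 55% in size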
[6] = Cell Viability - LYMP2-019 (AID 973); conditions: LYMP2-019 lymphoblastoid cell line viability; series mostly up to 92.2 µM;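 further: cells exposed to compound for 24 h at 37 °C; nearly all actives have a fitted effect of over 55% in size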
Procedure, shortened: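 Human lymphoblastoid LYMP2-019 cells (2500/well) preincubated 5 h at 37 C, then treated 24 h at 37 C in complete medium. Viability by CellTiter-Glo ATP luminescence after 30 min at room temperature; AC50 from Hill fits.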

[7] = biological target: Glucocorticoid receptor (Homo sapiens) (UniProt P04150); assay: qHTS assay for small molecule agonists of glucocorticoid receptor signaling (AID 588532; active means well fitted curve in the direction sought with a large enough effect in the signal ratio, with a control signal flat; the % refers to the signal ratio); conditions: HeLa MMTV-bla, beta-lactamase ratio, agonist, 18 h; stronger effect = higher value; percent of dexamethasone control, DMSO zero
Sequence of Glucocorticoid receptor (Homo sapiens) (P04150 whole entry, looked up): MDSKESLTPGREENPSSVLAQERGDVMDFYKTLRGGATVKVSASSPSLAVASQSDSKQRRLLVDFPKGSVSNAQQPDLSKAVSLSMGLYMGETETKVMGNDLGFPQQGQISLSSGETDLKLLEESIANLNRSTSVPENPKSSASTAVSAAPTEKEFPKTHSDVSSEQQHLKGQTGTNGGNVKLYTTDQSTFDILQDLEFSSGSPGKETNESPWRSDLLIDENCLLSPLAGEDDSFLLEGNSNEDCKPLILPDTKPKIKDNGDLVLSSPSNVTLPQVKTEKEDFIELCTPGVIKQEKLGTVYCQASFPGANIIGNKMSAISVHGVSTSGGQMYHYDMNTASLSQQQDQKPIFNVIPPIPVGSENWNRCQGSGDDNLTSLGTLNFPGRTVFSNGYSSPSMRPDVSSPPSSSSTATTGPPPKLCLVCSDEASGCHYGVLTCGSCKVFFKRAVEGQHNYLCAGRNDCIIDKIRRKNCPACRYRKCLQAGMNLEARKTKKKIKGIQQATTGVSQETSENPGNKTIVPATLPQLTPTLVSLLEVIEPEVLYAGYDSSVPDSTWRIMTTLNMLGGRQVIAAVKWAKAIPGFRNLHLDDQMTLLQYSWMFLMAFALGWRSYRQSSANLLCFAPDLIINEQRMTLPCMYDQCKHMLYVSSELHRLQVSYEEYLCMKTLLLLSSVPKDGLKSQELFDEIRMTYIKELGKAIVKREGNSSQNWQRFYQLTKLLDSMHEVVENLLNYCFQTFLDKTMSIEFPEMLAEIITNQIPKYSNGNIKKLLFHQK
Procedure, shortened: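 MMTV-bla HeLa, beta-lactamase reporter; medium with 1% charcoal/dextran-stripped FBS; cpds up to 92 uM, 18 h, 37 C; CCF4 readout 460/530 nm; Hill fit → EC50, efficacy vs 0.1 uM dexamethasone = 100%.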

[8] = biological target: Vitamin D3 receptor (Homo sapiens) (UniProt P11473); assay: qHTS assay for small molecule antagonists of vitamin D receptor signaling (AID 588541; calls by dose curve;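 further: receptor activated by calcitriol during compound treatment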); conditions: HEK293T VDR-UAS-bla, beta-lactamase ratio, antagonist mode; series mostly up to 76.7 µM
Sequence of Vitamin D3 receptor (Homo sapiens) (P11473 whole entry, looked up): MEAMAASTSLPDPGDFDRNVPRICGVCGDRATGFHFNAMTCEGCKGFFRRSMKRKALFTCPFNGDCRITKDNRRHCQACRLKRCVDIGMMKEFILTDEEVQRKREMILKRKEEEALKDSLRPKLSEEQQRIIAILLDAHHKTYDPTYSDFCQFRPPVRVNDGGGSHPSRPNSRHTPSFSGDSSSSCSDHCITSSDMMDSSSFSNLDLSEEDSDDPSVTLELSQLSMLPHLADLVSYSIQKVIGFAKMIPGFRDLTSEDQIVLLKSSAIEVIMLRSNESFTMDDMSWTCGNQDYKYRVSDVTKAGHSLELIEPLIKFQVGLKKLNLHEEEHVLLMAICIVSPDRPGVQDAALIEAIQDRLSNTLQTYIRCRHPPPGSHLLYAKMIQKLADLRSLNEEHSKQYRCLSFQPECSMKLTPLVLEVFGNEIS
Procedure, shortened: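 VDR-UAS-bla HEK293T cells (2000/well, 2% charcoal-stripped FBS) were treated with titrated compounds plus 1-alpha,25-dihydroxyvitamin D3 (50 nM or 3 nM final) for 16 h at 37 C. CCF4 beta-lactamase fluorescence was read; Hill fits gave IC50.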

[9] = biological target: Vitamin D3 receptor (Homo sapiens) (UniProt P11473); assay: qHTS assay for small molecule agonists of vitamin D receptor signaling (AID 588543; calls by dose curve); conditions: HEK293T VDR-UAS-bla, beta-lactamase ratio, 16 h; series mostly up to 76.8 µM
Procedure, shortened: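 β-lactamase reporter, VDR-UAS-bla HEK293T, agonist mode. Cells plated 5 h at 37 °C, compound titration 16 h at 37 °C, CCF4 dye 2 h RT, ratio 460/530 nm. Hill fit → EC50, efficacy vs 50 nM 1α,25-(OH)2D3.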

[10] = qHTS assay for small molecule agonists of retinoid X receptor alpha signaling (AID 588544); conditions: HEK293T RXRa-UAS-bla, beta-lactamase reporter, 18 h; 530 nm emission
[11] = biological target: Thyroid hormone receptor beta (Homo sapiens) (UniProt P10828); assay: qHTS assay for small molecule agonists of thyroid hormone receptor beta signaling (AID 588545; calls by dose curve); conditions: TR-UAS-bla GripTite HEK 293, beta-lactamase ratio, agonist mode, 18 h; series mostly up to 76.7 µM
Sequence of Thyroid hormone receptor beta (Homo sapiens) (P10828 whole entry, looked up): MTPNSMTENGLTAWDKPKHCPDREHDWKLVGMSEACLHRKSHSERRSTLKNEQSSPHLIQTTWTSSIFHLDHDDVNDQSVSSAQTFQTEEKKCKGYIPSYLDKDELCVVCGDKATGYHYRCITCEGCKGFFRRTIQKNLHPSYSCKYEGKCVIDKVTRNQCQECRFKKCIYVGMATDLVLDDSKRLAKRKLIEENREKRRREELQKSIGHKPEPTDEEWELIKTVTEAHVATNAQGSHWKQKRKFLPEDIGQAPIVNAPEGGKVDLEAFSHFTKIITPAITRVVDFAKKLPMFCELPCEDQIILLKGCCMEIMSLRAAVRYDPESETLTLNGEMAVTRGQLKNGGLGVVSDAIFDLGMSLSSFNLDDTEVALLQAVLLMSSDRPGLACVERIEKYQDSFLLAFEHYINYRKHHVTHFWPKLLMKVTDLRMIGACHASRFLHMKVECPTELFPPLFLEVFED
Procedure, shortened: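 Cells (2500/well) were seeded, incubated 4 hrs at 37 C, dosed with a compound series, incubated 18 hrs, loaded with CCF4 dye for 2 hrs at RT, then read for fluorescence. Data were scaled between DMSO (0%) and 10 nM T3 (100%).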

[12] = biological target: Voltage-gated inwardly rectifying potassium channel KCNH2 (Homo sapiens) (UniProt Q12809); assay: qHTS Assay for Small Molecule Inhibitors of the Human hERG Channel Activity (AID 588834); conditions: U2OS BacMam hERG, FluxOR thallium flux fluorescence; series mostly up to 92.2 µM;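 further: top concentration of the series differs between compounds; lower thallium flux fluorescence means stronger hERG block; nearly all actives have a fitted effect of over 50% in size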
Sequence of Voltage-gated inwardly rectifying potassium channel KCNH2 (Homo sapiens) (Q12809 whole entry, looked up): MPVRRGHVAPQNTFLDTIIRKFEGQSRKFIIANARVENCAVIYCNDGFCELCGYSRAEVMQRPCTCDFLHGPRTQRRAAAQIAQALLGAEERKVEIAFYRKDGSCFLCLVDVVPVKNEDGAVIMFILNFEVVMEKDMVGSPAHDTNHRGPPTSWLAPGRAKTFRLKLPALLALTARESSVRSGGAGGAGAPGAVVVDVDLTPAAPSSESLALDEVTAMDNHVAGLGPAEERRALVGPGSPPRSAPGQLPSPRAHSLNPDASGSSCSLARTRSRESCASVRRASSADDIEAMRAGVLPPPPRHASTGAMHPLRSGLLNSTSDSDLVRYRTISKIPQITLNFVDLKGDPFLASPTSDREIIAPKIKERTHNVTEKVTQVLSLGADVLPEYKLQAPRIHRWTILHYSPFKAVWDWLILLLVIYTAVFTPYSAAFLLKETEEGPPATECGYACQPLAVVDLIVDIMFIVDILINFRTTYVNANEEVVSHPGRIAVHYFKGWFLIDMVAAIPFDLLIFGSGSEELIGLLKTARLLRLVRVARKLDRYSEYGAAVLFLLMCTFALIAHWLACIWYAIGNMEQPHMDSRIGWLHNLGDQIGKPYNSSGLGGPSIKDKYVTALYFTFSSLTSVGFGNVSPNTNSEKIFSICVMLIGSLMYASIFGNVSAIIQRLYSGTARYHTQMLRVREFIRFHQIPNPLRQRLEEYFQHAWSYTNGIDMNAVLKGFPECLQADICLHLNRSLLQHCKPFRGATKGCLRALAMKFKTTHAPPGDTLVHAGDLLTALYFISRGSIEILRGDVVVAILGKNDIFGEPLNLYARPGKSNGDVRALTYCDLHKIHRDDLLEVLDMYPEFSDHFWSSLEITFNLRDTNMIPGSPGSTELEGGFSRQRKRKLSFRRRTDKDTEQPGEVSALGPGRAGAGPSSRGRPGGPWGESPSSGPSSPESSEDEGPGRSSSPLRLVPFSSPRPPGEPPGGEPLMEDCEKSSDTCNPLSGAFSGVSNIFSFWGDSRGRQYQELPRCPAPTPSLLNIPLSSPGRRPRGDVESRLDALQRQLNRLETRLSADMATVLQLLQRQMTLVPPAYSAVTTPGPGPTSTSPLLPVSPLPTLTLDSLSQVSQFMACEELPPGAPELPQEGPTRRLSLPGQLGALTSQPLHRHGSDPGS
Procedure, shortened: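 Concentration-response qHTS measuring drop in thallium-sensitive dye signal. U2OS cells carrying BacMam hERG; compound exposure ~10 min, then stimulation buffer and 2 min read at 1 sec intervals.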

[13] = qHTS assay for small molecule agonists of the antioxidant response element (ARE) signaling pathway (AID 651741; active means well fitted activation curve with a large enough effect in the signal ratio; the % refers to the signal ratio; further: potency means the concentration at half of the fitted maximal effect); conditions: HepG2 ARE-bla reporter, beta-lactamase FRET ratio, 16 h; series mostly up to 96 µM
Procedure, shortened: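 Compounds in DMSO are pinned onto HepG2 ARE-bla cells (2,000/well) that were preincubated 5 h; plates stay 16 h at 37 C, then beta-lactamase activity is detected with LiveBLAzer B/G substrate by fluorescence.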

[14] = qHTS assay for small molecule activators of the nuclear factor-kappa B (NF-kB) signaling pathway (AID 651749; active means well fitted activation curve with a large enough effect in the signal ratio; the % refers to the signal ratio); conditions: NF-kB-bla ME-180 cells, beta-lactamase FRET ratio, 16 h; stronger effect = higher value
Procedure, shortened: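 Screening used 2,000 ME-180 reporter cells per well exposed to pinned compound (23 nL) or DMSO; after 16 hr at 37C, beta-lactamase expression under NF-kB control was assessed through FRET.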

[15] = biological target: Tumor necrosis factor (Homo sapiens) (UniProt P01375); assay: qHTS assay to identify small molecules that stimulate Tumor Necrosis Factor-alpha (TNF-alpha) secretion (AID 651757; active means well fitted curve in the direction sought with a large enough effect in the signal ratio; the % refers to the signal ratio); conditions: Human cells, HTRF 665/615 ratio; series mostly up to 92.2 µM
Sequence of Tumor necrosis factor (Homo sapiens) (P01375 whole entry, looked up): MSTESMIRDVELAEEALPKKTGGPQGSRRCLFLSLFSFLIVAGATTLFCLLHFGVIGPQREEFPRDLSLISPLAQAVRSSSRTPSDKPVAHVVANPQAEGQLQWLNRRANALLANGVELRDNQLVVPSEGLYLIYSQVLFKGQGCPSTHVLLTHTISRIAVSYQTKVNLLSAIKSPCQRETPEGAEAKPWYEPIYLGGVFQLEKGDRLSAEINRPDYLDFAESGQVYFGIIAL
Procedure, shortened: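 THP-1 cells (3000/well) exposed to compounds 17 hrs at 37 C. Secreted TNF-alpha detected by HTRF with cryptate- and XL665-labeled anti-TNF-alpha antibodies after 3 hr at room temperature.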

[16] = biological target: Nuclear receptor ROR-gamma (Homo sapiens) (UniProt P51449); assay: qHTS assay for small molecule antagonists of the retinoid-related orphan receptor gamma (ROR-gamma) signaling pathway (AID 651802); conditions: ROR-gamma antagonist cell reporter assay; series mostly up to 92.2 µM; further: nearly all actives have a fitted effect of over 60% in size; further: potency means the concentration at half of the fitted maximal effect
Sequence of Nuclear receptor ROR-gamma (Homo sapiens) (P51449 whole entry, looked up): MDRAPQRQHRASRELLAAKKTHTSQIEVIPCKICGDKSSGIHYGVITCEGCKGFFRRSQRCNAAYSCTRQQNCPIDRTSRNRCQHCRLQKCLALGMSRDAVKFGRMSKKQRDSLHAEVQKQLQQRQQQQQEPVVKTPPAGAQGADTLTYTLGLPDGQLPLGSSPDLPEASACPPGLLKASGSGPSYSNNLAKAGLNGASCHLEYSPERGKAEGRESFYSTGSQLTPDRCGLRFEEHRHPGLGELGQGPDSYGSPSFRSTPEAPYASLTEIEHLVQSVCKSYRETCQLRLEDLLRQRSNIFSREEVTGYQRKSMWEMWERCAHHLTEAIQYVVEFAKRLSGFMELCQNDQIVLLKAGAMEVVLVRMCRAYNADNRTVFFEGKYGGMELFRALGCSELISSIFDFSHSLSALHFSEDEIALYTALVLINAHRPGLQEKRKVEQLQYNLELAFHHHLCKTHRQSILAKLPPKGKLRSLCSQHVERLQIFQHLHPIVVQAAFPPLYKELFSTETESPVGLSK
Procedure, shortened: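 CHO cells with TET-inducible ROR-gamma and RORE-luciferase reporter, dosed then doxycycline-induced. After 16 h at 37C, One-Glo luminescence read; decreased signal indicates antagonism.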

[17] = qHTS assay for small molecule agonists of the antioxidant response element (ARE) signaling pathway measured by Nrf2-dependant transcriptional activity (AID 720636; active means well fitted curve in the direction sought with a large enough effect in the repeat runs; an effect the other way counts as inactive or inconclusive); conditions: ARE-luc HepG2, Nrf2 luciferase reporter, 16 h; series mostly up to 92.4 µM
Procedure, shortened: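 Nrf2-dependent transcription read as ONE-Glo luciferase signal from ARE-luc HepG2 reporter cells after 16 hr compound treatment at 37 C, 5% CO2, in assay medium with 1% dialyzed FBS.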

[18] = qHTS assay for cell viability of the p53RE-bla HCT-116 cell line (AID 743292); conditions: p53RE-bla HCT-116 viability, ATP luminescence, 16 h; series mostly up to 95 µM; further: nearly all actives have a fitted effect of over 55% in size
Procedure, shortened: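 ATP-based luminescent viability (CellTiter-Glo, 30 min RT) after 16 h compound treatment at 37 C of p53RE-bla HCT-116 cells, seeded at 4,000 cells/well and rested 5 h before dosing.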

[19] = qHTS assay for small molecule activators of the human pregnane X receptor (PXR) signaling pathway (AID 720659; call rule not given here); conditions: DPX-2 HepG2 CYP3A4-luciferase, 24 h; series mostly up to 92.3 µM
[20] = biological target: Mitogen-activated protein kinase 10 (Mus musculus) (UniProt Q61831); assay: JNK3 AlphaScreen Assay (AID 530; active means well fitted curve in either direction with a large enough effect, not every such curve was filed as active;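 further: kinase came from lysate of stimulated human HepG2 cells; signal reports phosphorylation of biotinylated GST-cJun 1-79 at Ser73 with 10 µM ATP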); conditions: JNK3 lysate, c-Jun phosphorylation; series mostly up to 11.4 µM
Procedure, shortened: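 Inhibitors reduce antibody binding to phosphorylated biotin-cJun, lowering AlphaScreen luminescence. Lysates from HepG2 cells pre-activated by IL-1beta plus TNF-alpha supplied JNK3; compounds were titrated.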

Structure (SMILES)	Potency [1]	activity change, negative = cytotoxicity [2]	Potency [3]	Potency [4]	Potency [5]	Potency [6]	activation [7]	Potency [8]	Potency [9]	max response [10]	Potency [11]	Potency [12]	Potency [13]	activation [14]	Potency [15]	Potency [16]	Potency [17]	Potency [18]	outcome [19]	Potency [20]
Cc1c(N)cccc1Cl	> 92 µM (inactive)	-0.783% (inactive)	inactive	inactive	inactive	inactive	-4.07% (inactive)	inactive	inactive	8.41%	inactive	inactive	inactive	0.113% (inactive)	inactive	inactive	inactive	inactive	inactive	–
CCCCCCN	> 92 µM (inactive)	-9.38% (inactive)	inactive	–	inactive	inactive	–	inactive	inactive	-10.9%	inactive	inactive	–	-0.245% (inactive)	inactive	inactive	inactive	–	inactive	–
CC(=O)c1ccc(Cl)c(Cl)c1Cl	> 92 µM (inactive)	-14.4% (inactive)	–	inactive	inactive	inactive	1.81% (inactive)	inactive	inactive	-2.84%	–	inactive	–	-0.287% (inactive)	inactive	–	inactive	inactive	inactive	–
CCCCCCCCC1CO1 (stereo not drawn)	> 92 µM (inactive)	-9.26% (inactive)	inactive	inactive	inactive	inactive	-2.27% (inactive)	inactive	inactive	-17.5%	inactive	inactive	–	–	inactive	inactive	inactive	inactive	inactive	–
CC(C)OCC1CO1 (stereo not drawn)	> 92 µM (inactive)	-16.9% (inactive)	inactive	–	inactive	inactive	-3.64% (inactive)	inactive	inactive	-12.5%	inactive	inactive	inactive	0.599% (inactive)	inactive	–	inactive	inactive	inactive	–
CC(=O)OC(C(=O)c1ccccc1)c1ccccc1 (stereo not drawn)	> 92 µM (inactive)	–	inactive	inactive	inactive	inactive	8.92% (inactive)	–	–	-6.96%	inactive	inactive	–	0.305% (inactive)	inactive	–	inactive	inactive	inactive	–
OCC(CBr)(CBr)CBr	> 92 µM (inactive)	–	inactive	–	inactive	inactive	0.0544% (inactive)	inactive	inactive	-4.28%	inactive	inactive	inactive	0.264% (inactive)	inactive	–	inactive	–	–	inactive
Cc1cccnc1	> 92 µM (inactive)	-24.9% (inactive)	inactive	inactive	inactive	inactive	–	inactive	inactive	9.82%	–	inactive	inactive	-0.701% (inactive)	inactive	inactive	inactive	inactive	inactive	inactive
CCCCC(CC)COC(=O)COc1ccc(Cl)cc1Cl (stereo not drawn)	> 92 µM (inactive)	0.559% (inactive)	inactive	inactive	inactive	inactive	-3.61% (inactive) and -5.37% (inactive)	inactive	inactive	5.67% and -6.26%	inactive	inactive	–	–	inactive	–	inactive	inactive	inactive	–
Cc1ccc2ccc3cccc4ccc1c2c34	> 92 µM (inactive)	-8.7% (inactive)	–	–	inactive	inactive	-3.78% (inactive)	–	–	-15.6%	inactive	–	59.6 µM (active)	-0.92% (inactive)	inactive	–	–	inactive	inactive	–
Oc1c(Cl)cc(Cl)c(Cl)c1Cl	57 µM (active)	-2.17% (inactive)	inactive	–	inactive	inactive	5.94% (inactive)	inactive	inactive	23.7% and -14.7%	inactive	inactive	33.5 µM (active)	-0.537% (inactive) and 2.41% (inactive)	inactive	33.5 µM (active)	inactive	inactive	–	inactive
NC(=O)c1ccc([N+](=O)[O-])cc1	> 92 µM (inactive)	-5.57% (inactive)	inactive	inactive	inactive	inactive	1.08% (inactive)	inactive	inactive	-9.87%	inactive	inactive	inactive	-0.545% (inactive)	inactive	inactive	inactive	–	inactive	–
C/C(Cl)=C/CCl	> 92 µM (inactive)	-23.5% (inactive)	inactive	–	inactive	inactive	–	–	–	-5.41%	inactive	inactive	–	–	inactive	inactive	inactive	inactive	inactive	–
Oc1ccc2c(c1)OCO2	> 92 µM (inactive)	–	–	inactive	inactive	inactive	-0.95% (inactive)	inactive	inactive	-4.36%	inactive	inactive	inactive	–	inactive	inactive	inactive	–	inactive	inactive
